Source: PubChem BioAssay AID1159580 (chemical genetic matrix, 2015)
Values joined by “and” are separate entries in the source; they are usually repeats but may differ in a detail not shown here. Equal entries are not always repeated. About 2,000 (36%) of roughly 5,500 compounds were called active. Another 18% or so got no clear call; they are omitted. Cut-off read from the data, not from the text of the source: active = normalized growth mostly below about 0.91 (no sharp cut-off); inconclusive = no clear call, values can overlap the other calls; inactive = mostly above about 0.92. The list shows a part of the results.

Experiment: chemical genetic growth profiling, strain panel (AID 1159580);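 note: tested at 20 µM; growth read once vehicle control cultures reached saturation at 30 °C; 1 = growth at the plate median or of vehicle wells; lower values mean less growth of the strain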
Settings: growth OD

Measured: normalized growth

CC(=O)Nc1ccc(S(=O)(=O)Nc2ccc([N+](=O)[O-])cc2)cc1
inactive: S. cerevisiae deletion strains, locus YAL013W, strain DEP1, active compounds read low 1.01 | S. cerevisiae deletion strains, locus YBR021W, strain FUR4, active compounds read low 0.97 | S. cerevisiae deletion strains, locus YBR229C, strain ROT2, active compounds read low 1.01 | S. cerevisiae deletion strains, locus YCL029C, strain bik1, active compounds read low 1.01 | S. cerevisiae deletion strains, locus YDL035C, strain GPR1, active compounds read low 1.01 | S. cerevisiae deletion strains, locus YDL074C, strain BRE1, active compounds read low 0.986 | S. cerevisiae deletion strains, locus YDL101C, strain DUN1, active compounds read low 1 | S. cerevisiae deletion strains, locus YDL134C, strain PPH21, active compounds read low 1 | S. cerevisiae deletion strains, locus YDL185W, strain tfp1, active compounds read low 0.999 | S. cerevisiae deletion strains, locus YDL192W, strain arf1, active compounds read low 1.01 | S. cerevisiae deletion strains, locus YDR101C, strain arx1, active compounds read low 0.99 | S. cerevisiae deletion strains, locus YDR150W, strain NUM1, active compounds read low 1.02 | S. cerevisiae deletion strains, locus YDR162C, strain NBP2, active compounds read low 1.01 | S. cerevisiae deletion strains, locus YDR318W, strain mcm21, active compounds read low 0.991 | S. cerevisiae deletion strains, locus YDR388W, active compounds read low 0.999 | S. cerevisiae deletion strains, locus YDR502C, strain sam2, active compounds read low 1 | S. cerevisiae deletion strains, locus YEL061C, strain CIN8, active compounds read low 1.01 | S. cerevisiae deletion strains, locus YER110C, active compounds read low 0.997 | S. cerevisiae deletion strains, locus YER155C, strain BEM2, active compounds read low 1 | S. cerevisiae deletion strains, locus YER167W, strain BCK2, active compounds read low 1.01 | S. cerevisiae deletion strains, locus YGL078C, strain dbp3, active compounds read low 1 | S. cerevisiae deletion strains, locus YGL086W, strain mad1, active compounds read low 1 | S. cerevisiae deletion strains, locus YGL248W, strain PDE1, active compounds read low 1 | S. cerevisiae deletion strains, locus YGR078C, strain PAC10, active compounds read low 0.995 | S. cerevisiae deletion strains, locus YGR135W, strain pre9, active compounds read low 0.996 | S. cerevisiae deletion strains, locus YGR229C, strain SMI1, active compounds read low 1.01 | S. cerevisiae deletion strains, locus YGR252W, strain gcn5, active compounds read low 0.955 | S. cerevisiae deletion strains, locus YHR030C, strain SLT2, active compounds read low 1.01 and 1 | S. cerevisiae deletion strains, locus YHR079C, strain IRE1 (second series), active compounds read low 0.997 | S. cerevisiae deletion strains, locus YHR079C, strain IRE1, active compounds read low 0.984 | S. cerevisiae deletion strains, locus YHR094C, strain hxt1, active compounds read low 1 | S. cerevisiae deletion strains, locus YHR129C, strain ARP1, active compounds read low 1 | S. cerevisiae deletion strains, locus YHR200W, strain rpn10, active compounds read low 0.992 | S. cerevisiae deletion strains, locus YIL066C, strain RNR3, active compounds read low 1.02 | S. cerevisiae deletion strains, locus YIL073C, strain SPO22, active compounds read low 1.05 | S. cerevisiae deletion strains, locus YIL125W, strain kgd1, active compounds read low 0.996 | S. cerevisiae deletion strains, locus YIR030C, strain dcg1, active compounds read low 1.01 | S. cerevisiae deletion strains, locus YJL095W, strain BCK1, active compounds read low 0.994 and 0.998 | S. cerevisiae deletion strains, locus YJL134W, strain LCB3, active compounds read low 1.01 | S. cerevisiae deletion strains, locus YJL168C, strain set2, active compounds read low 0.989 | S. cerevisiae deletion strains, locus YJL187C, strain SWE1 (second series), active compounds read low 1.01 | S. cerevisiae deletion strains, locus YJR043C, strain POL32, active compounds read low 0.995 | S. cerevisiae deletion strains, locus YJR066W, strain TOR1, active compounds read low 0.93 | S. cerevisiae deletion strains, locus YJR075W, strain HOC1, active compounds read low 1.01 | S. cerevisiae deletion strains, locus YKL009W, strain mrt4, active compounds read low 1.09 | S. cerevisiae deletion strains, locus YKL068W, active compounds read low 1 | S. cerevisiae deletion strains, locus YKL085W, strain MDH1 (second series), active compounds read low 1.01 | S. cerevisiae deletion strains, locus YKL085W, strain MDH1, active compounds read low 1.01 | S. cerevisiae deletion strains, locus YKL190W, strain CNB1, active compounds read low 1.01 | S. cerevisiae deletion strains, locus YKR001C, strain vps1, active compounds read low 1.01 | S. cerevisiae deletion strains, locus YLR039C, strain RIC1, active compounds read low 1.04 | S. cerevisiae deletion strains, locus YLR058C, strain SHM2, active compounds read low 1.01 | S. cerevisiae deletion strains, locus YLR102C, strain apc9, active compounds read low 0.994 | S. cerevisiae deletion strains, locus YLR113W, strain HOG1, active compounds read low 0.969 | S. cerevisiae deletion strains, locus YLR262C, strain YPT6, active compounds read low 1.04 | S. cerevisiae deletion strains, locus YLR268W, strain sec22, active compounds read low 0.993 | S. cerevisiae deletion strains, locus YLR330W, strain CHS5, active compounds read low 1.01 | S. cerevisiae deletion strains, locus YLR342W, strain FKS1 (second series), active compounds read low 0.995 | S. cerevisiae deletion strains, locus YLR371W, strain rom2, active compounds read low 0.994 | S. cerevisiae deletion strains, locus YLR418C, strain cdc73, active compounds read low 0.949 | S. cerevisiae deletion strains, locus YML016C, strain PPZ1, active compounds read low 1.01 | S. cerevisiae deletion strains, locus YML032C, strain rad52, active compounds read low 0.987 | S. cerevisiae deletion strains, locus YML124C, strain tub3, active compounds read low 1 | S. cerevisiae deletion strains, locus YMR078C, strain ctf18, active compounds read low 0.993 | S. cerevisiae deletion strains, locus YMR223W, strain ubp8, active compounds read low 1 | S. cerevisiae deletion strains, locus YMR263W, strain SAP30, active compounds read low 1.01 | S. cerevisiae deletion strains, locus YMR307W, strain GAS1, active compounds read low 0.989 | S. cerevisiae deletion strains, locus YNL067W, strain RPL9B, active compounds read low 1.01 | S. cerevisiae deletion strains, locus YNL128W, strain TEP1, active compounds read low 1.01 | S. cerevisiae deletion strains, locus YNL153C, strain GIM3, active compounds read low 0.995 | S. cerevisiae deletion strains, locus YNL183C, strain NPR1, active compounds read low 0.941 | S. cerevisiae deletion strains, locus YNL233W, strain BNI4, active compounds read low 1 | S. cerevisiae deletion strains, locus YNL250W, strain rad50, active compounds read low 0.996 | S. cerevisiae deletion strains, locus YNL271C, strain bni1, active compounds read low 1 | S. cerevisiae deletion strains, locus YNL298W, strain CLA4, active compounds read low 1 | S. cerevisiae deletion strains, locus YNL307C, strain MCK1, active compounds read low 1 | S. cerevisiae deletion strains, locus YNL322C, strain KRE1, active compounds read low 1 | S. cerevisiae deletion strains, locus YNR052C, strain pop2, active compounds read low 1 | S. cerevisiae deletion strains, locus YOL006C, strain TOP1, active compounds read low 0.975 | S. cerevisiae deletion strains, locus YOL012C, strain htz1 1.05 | S. cerevisiae deletion strains, locus YOL147C, strain pex11, active compounds read low 0.996 | S. cerevisiae deletion strains, locus YOR061W, strain CKA2, active compounds read low 1.01 | S. cerevisiae deletion strains, locus YOR069W, strain VPS5, active compounds read low 1 | S. cerevisiae deletion strains, locus YOR136W, strain idh2, active compounds read low 0.998 | S. cerevisiae deletion strains, locus YOR144C, strain elg1, active compounds read low 0.997 | S. cerevisiae deletion strains, locus YOR184W, strain ser1, active compounds read low 1 | S. cerevisiae deletion strains, locus YOR231W, strain MKK1, active compounds read low 0.989 | S. cerevisiae deletion strains, locus YOR316C, strain cot1, active compounds read low 1 | S. cerevisiae deletion strains, locus YPL055C, strain LGE1, active compounds read low 1.03 | S. cerevisiae deletion strains, locus YPL241C, strain CIN2, active compounds read low 1.01 | S. cerevisiae deletion strains, locus YPL256C, strain CLN2, active compounds read low 0.989 | S. cerevisiae deletion strains, locus YPR119W, strain clb2, active compounds read low 0.998 | S. cerevisiae deletion strains, locus YPR141C, strain kar3, active compounds read low 1 | S. cerevisiae deletion strains, locus YPR163C, strain tif3, active compounds read low 1.01 | S. cerevisiae deletion strains, locus YPR167C, strain met16, active compounds read low 0.992 | S. cerevisiae deletion strains, strain wtn01, active compounds read low 0.988 | S. cerevisiae strains, strain wild type, active compounds read low 1.01
